# The campaign covered roughly 360,000 compounds. About 4,200 (1.2%) were called active. For the sample, actives were picked, then their nearest neighbours and some compounds at random. A number with no mark means an inactive call.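 The calls were made as follows: active = mean replicate inhibition at least 60% with every replicate also reaching 60%; inconclusive = only one of the two criteria is met; inactive = mean below 60% and not all replicates reaching 60%.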
# Assay: PAX8 transcriptional activity inhibition in RMG-I – RMG-I cells, luciferase, single concentration, primary screen (AID 652154);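 also: luciferase light reporting Pax8 driven TPO promoter activity; plate controls were median of neutral control wells for no effect and mitoxantrone controls for full effect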
# Details: RMG-I TPO-luciferase reporter, SteadyGlo, 24 h; at 12.6 µM; hits give high values
row,Compound,inhibition
1,C[C@H](CO)N1C[C@H](C)[C@H](CN(C)C(=O)CCN(C)C)OCc2ccccc2-c2c(n(C)c3ccccc23)C1=O,-16%
2,O=C(C[C@@H]1C[C@@H]2c3cc(NS(=O)(=O)c4ccccc4)ccc3O[C@@H]2[C@@H](CO)O1)NC1CCCCC1,15.4%
3,O=C(C[C@@H]1CC[C@@H]2[C@H](COC[C@H](O)CN2C(=O)Nc2cccc(Cl)c2)O1)NCCCN1CCOCC1,-32.8%
4,CC(/C=N/NC(=O)c1cc(-c2ccc3ccccc3c2)n[nH]1)=C\c1ccco1,-6.24%
5,C[C@H]1CCCCO[C@@H](CN(C)Cc2ccc3c(c2)OCO3)[C@@H](C)CN([C@@H](C)CO)C(=O)c2cc(NC(=O)c3ccccc3)ccc2O1,10.2%
6,COc1cccc(S(=O)(=O)N2CCCCN3[C@H](C2)[C@@H](c2ccc(C4=CCCCC4)cc2)[C@@H]3CO)c1,12.7%
7,O=C(C[C@H]1CC[C@@H]2[C@H](COC[C@@H](O)CN2C(=O)Nc2ccc(C(F)(F)F)cc2)O1)NCCc1ccncc1,-6.11%
8,COc1ccc(NC(=O)Nc2ccc3c(c2)C(=O)N([C@@H](C)CO)C[C@H](C)[C@H](CN(C)Cc2ccc(C(F)(F)F)cc2)OCCCC[C@H](C)O3)cc1,71.6% (active)
9,C[C@@H]1CCCCO[C@H](CN(C)C(=O)c2ccccc2)[C@H](C)CN([C@H](C)CO)C(=O)c2cc(N(C)C)ccc2O1,12.7%
10,CCS(=O)(=O)Nc1ccc2c(c1)C(=O)N(C)[C@@H]1CC[C@@H](CC(=O)N3CCCCC3)O[C@H]1CO2,-5.14%
11,C[C@H](CO)N1C[C@H](C)[C@@H](CN(C)Cc2ccc(Cl)c(Cl)c2)Oc2ccc(NC(=O)Nc3ccc(C(F)(F)F)cc3)cc2CC1=O,99.1% (active)
12,COc1ccc(S(=O)(=O)Nc2ccc3c(c2)C(=O)N([C@@H](C)CO)C[C@@H](C)[C@H](CN(C)C(=O)CCC(F)(F)F)OCCCC[C@H](C)O3)cc1,6.54%
13,C[C@@H]1CN([C@H](C)CO)S(=O)(=O)c2ccc(C#CC3CCCC3)cc2O[C@@H]1CN(C)Cc1cccnc1,31.1%
14,CC(=O)N1[C@H](CNC(=O)CN(C)C)[C@H](c2ccc(C3=CCCC3)cc2)[C@@H]1CO,10.8%
15,Cc1onc(-c2ccccc2)c1C(=O)NNC(=S)NC(=O)c1ccc(F)cc1,69.8% (active)
16,Cc1ccc(N)cc1CN1CCN(c2ncc(Cc3ccccc3)cn2)CC1,-0.199%
17,COc1ccc(/C=C/C(=O)OCC(=O)NCc2cccs2)cc1OC,72.7% (active)
18,CCC(=O)N(C)C[C@@H]1Oc2ncc(C#C[C@H](C)O)cc2C(=O)N([C@@H](C)CO)C[C@@H]1C,-26.1%
19,Cc1ccc(-c2ccc3c(c2)O[C@H](CN(C)C(=O)CC2CC2)[C@@H](C)CN([C@H](C)CO)S3(=O)=O)cc1,11.8%
20,CC(=O)c1ccc(S(=O)(=O)NCc2nnnn2-c2ccccc2)cc1,3.71%
21,COc1ccc(NC(=O)Nc2ccc3c(c2)C(=O)N([C@@H](C)CO)C[C@H](C)[C@H](CN(C)CC2CCCCC2)O3)cc1,-0.963%

row,Compound,inhibition
1,COc1ccc(-c2cc(C(=O)N(C)Cc3ccc(OC)c(OC)c3OC)c3ccccc3n2)cc1OC,27.1%
2,CC(=O)N1CCCCN2[C@H](CO)[C@H](c3ccc(-c4ccccc4)cc3)[C@@H]2C1,8.11%
3,COc1ccc(S(=O)(=O)Nc2ccc3c(c2)C(=O)N([C@H](C)CO)C[C@@H](C)[C@H](CN(C)S(=O)(=O)c2ccc(Cl)cc2)OCCCC[C@@H](C)O3)cc1,55.8%
4,COc1ccc(C(C#N)=C2C=CC(=NO)c3ccccc32)cc1,70.5% (active)
5,COc1ccc(N2CCN(S(=O)(=O)c3ccc4c(c3)N(C(C)=O)CCO4)CC2)cc1,3.96%
6,COc1cccc(/C=N/Nc2cc(C)nc(-c3ccccc3O)n2)c1O,90.5% (active)
7,C[C@@H]1CN([C@@H](C)CO)C(=O)c2cc(NS(=O)(=O)c3cccs3)ccc2O[C@@H](C)CCCCO[C@@H]1CN(C)C(=O)NC1CCCCC1,1.62%
8,Cc1noc(C)c1S(=O)(=O)Nc1ccc2c(c1)C(=O)N([C@@H](C)CO)C[C@@H](C)[C@@H](CN(C)Cc1ccccc1)OCCCC[C@H](C)O2,27.1%
9,O=C(C1CC1)N1CCCCN2[C@H](C1)[C@@H](c1ccc(-c3cccc(F)c3)cc1)[C@@H]2CO,4.79%
10,O=C(Nc1ccccc1F)N1[C@H](CO)[C@H]2c3ccccc3NC[C@H]21,-4.34%
11,COc1ccccc1N1CCN(/N=C\C(Br)=C\c2ccccc2)CC1,3.71%
12,C[C@H](CO)N1C[C@H](C)[C@H](CN(C)Cc2ccc(Oc3ccccc3)cc2)Oc2c(NC(=O)CCCCCC(=O)Nc3ccccc3N)cccc2C1=O,9.67%
13,C[C@H]1CN([C@@H](C)CO)S(=O)(=O)c2ccc(C#CCN(C)C)cc2O[C@H]1CN(C)C(=O)c1ccccc1F,-3.76%
14,CC(=O)Nc1ccc(C=CC(=O)c2ccc([N+](=O)[O-])cc2)cc1,15.2%
15,C/C(=N\NC(=O)c1cccc(N2CCCC2=O)c1)c1ccc(N)cc1,-0.282%
16,O=C(Nc1cc(F)ccc1F)N[C@H]1CC[C@@H](CCn2cc(C3CCCC3)nn2)O[C@@H]1CO,5.81%
17,Cc1cc(=O)c2ccc(NC(=O)c3ccccc3)cc2[nH]1,-7.38%
18,COc1ccc(S(=O)(=O)Nc2cccc3c2O[C@@H](CN(C)Cc2ccc(-c4ccccc4)cc2)[C@H](C)CN([C@H](C)CO)C3=O)cc1,-16.5%
19,C[C@@H]1CN([C@@H](C)CO)C(=O)c2c(c3ccccc3n2C)-c2ccccc2CO[C@@H]1CN(C)S(=O)(=O)c1cccs1,12.1%
20,O=C(C[C@@H]1CC[C@@H](NC(=O)CC2CC2)[C@H](CO)O1)NCc1ccc(-c2ccccc2)cc1,2.89%

# From PubChem BioAssay AID652154 (Broad Institute, 2013)
